Experimental data published in PubChem BioAssay (EPA / NIEHS).
Several values for one entry are separate records, joined by “and”; a condition that tells them apart may be missing. Equal values may be shown once. The source holds several records for some structures; these can differ, active in one and inactive in another. Activity calls are given as the source filed them. Rule for the calls: active = hit-call score of the fitted dose curve at least 0.9, where 1 is the maximum; inactive = score below 0.9.

Key:
[1] = read-out: Transforming growth factor beta 1 (TGFb1), TGFB1 (gene 7040); experiment: BSK_KF3CT_TGFb1: BioMAP Diversity Plus: KF3CT Assay for Transforming growth factor beta 1 (TGFb1) Biomarker Activity (AID 2283072); details: primary human keratinocytes with fibroblasts; actives raise or lower the signal
How it was run: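 Human keratinocyte plus foreskin fibroblast primary co-culture, dosed with chemical for 24 h. TGF-b1 quantified by ELISA. Activity fitted bidirectionally against DMSO negative control as baseline.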

[2] = read-out: Matrix Metallopeptidase 9 (MMP9), MMP9 (gene 4318); experiment: BSK_KF3CT_MMP9: BioMAP Diversity Plus: KF3CT Assay for Matrix Metallopeptidase 9 (MMP9) Biomarker Activity (AID 2283074); details: primary human keratinocytes with fibroblasts; actives raise or lower the signal;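 for AC50: MMP9 protein level quantified by ELISA in the co-culture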
How it was run: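 Human keratinocyte and foreskin fibroblast co-culture exposed to chemicals for 24 h; MMP9 biomarker measured by ELISA, bidirectional fitting relative to DMSO; cytotoxicity tracked by SRB total protein staining in parallel cultures.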

[3] = read-out: urokinase plasminogen activator (uPA), PLAU (gene 5328); experiment: BSK_KF3CT_uPA: BioMAP Diversity Plus: KF3CT Assay for urokinase plasminogen activator (uPA) Biomarker Activity (AID 2283075); details: primary human keratinocytes with fibroblasts; actives raise or lower the signal
How it was run: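 Primary human keratinocyte/foreskin fibroblast co-culture exposed to chemical; uPA measured by ELISA at 24 h. Bidirectional fit versus DMSO, with parallel SRB total-protein staining for cytotoxicity.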

CD40, CD40 (gene 958) [4] = experiment: BSK_LPS_CD40: BioMAP Diversity Plus: LPS Assay for CD40 Biomarker Activity (AID 2283076); details: primary human HUVEC with PBMC; actives raise or lower the signal
How it was run: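 Using a multiplexed primary human co-culture (umbilical vein endothelium plus PBMC), CD40 was read by ELISA 24 h after dosing, with cytotoxicity tracked by sulforhodamine B staining of parallel cultures and activity fitted bidirectionally versus DMSO.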

[5] = read-out: E-selectin (Homo sapiens) (UniProt P16581); experiment: BSK_LPS_Eselectin: BioMAP Diversity Plus: LPS Assay for Eselectin Biomarker Activity (AID 2283077); details: primary human HUVEC with PBMC; actives raise or lower the signal
How it was run: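 Dose chemical onto LPS-driven HUVEC/PBMC co-culture; after 24 h, run ELISA for E-selectin; fit up- and down-going responses relative to DMSO control.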

[6] = read-out: Interleukin-8 (IL8), CXCL8 (gene 3576); experiment: BSK_LPS_IL8: BioMAP Diversity Plus: LPS Assay for Interleukin-8 (IL8) Biomarker Activity (AID 2283078); details: primary human HUVEC with PBMC; actives raise or lower the signal
How it was run: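 In this LPS system, chemical-treated human umbilical vein endothelium/PBMC co-cultures were harvested at 24 h for IL-8 ELISA.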

[7] = BSK_LPS_SRB: Viability Assessment in the BioMAP Diversity Plus: LPS Assay (AID 2283079); details: primary human HUVEC with PBMC;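 note: total protein by sulforhodamine B absorbance as a cytotoxicity measure; measured one day after compound addition; fitted in both directions against DMSO so loss or gain of signal counts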
How it was run: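 Cytotoxicity endpoint in human endothelial–PBMC co-culture: 24 h exposure, then SRB (0.1%) staining, 560 nm read.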

[8] = read-out: Interleukin-1 alpha (IL1a), IL1A (gene 3552); experiment: BSK_LPS_IL1a: BioMAP Diversity Plus: LPS Assay for Interleukin-1 alpha (IL1a) Biomarker Activity (AID 2283080); details: primary human HUVEC with PBMC; actives raise or lower the signal
How it was run: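 Primary human HUVEC and PBMC co-culture stimulated with LPS is dosed and harvested at 24 h. Both increases and decreases in ELISA-measured IL-1a are scored relative to DMSO.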

[9] = read-out: Monocyte Chemoattractant Protein-1 (MCP1), CCL2 (gene 6347); experiment: BSK_LPS_MCP1: BioMAP Diversity Plus: LPS Assay for Monocyte Chemoattractant Protein-1 (MCP1) Biomarker Activity (AID 2283081); details: primary human HUVEC with PBMC; actives raise or lower the signal
How it was run: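 Values derive from bidirectional fitting against DMSO of ELISA-measured MCP-1 in a human primary endothelial and mononuclear cell co-culture, 24 h after chemical addition under LPS activation.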

[10] = read-out: Macrophage colony-stimulating factor (MCSF), CSF1 (gene 1435); experiment: BSK_LPS_MCSF: BioMAP Diversity Plus: LPS Assay for Macrophage colony-stimulating factor (MCSF) Biomarker Activity (AID 2283083); details: primary human HUVEC with PBMC; actives raise or lower the signal
How it was run: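 Bidirectional fit versus DMSO of ELISA-measured M-CSF in co-cultured human umbilical vein endothelial cells and PBMC, sampled 24 h after dosing.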

[11] = read-out: Tissue Factor, F3 (gene 2152); experiment: BSK_LPS_TissueFactor: BioMAP Diversity Plus: LPS Assay for Tissue Factor Biomarker Activity (AID 2283084); details: primary human HUVEC with PBMC; actives raise or lower the signal
How it was run: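 Read-out: CD142 ELISA, 24 h. System: LPS-driven human endothelial/PBMC co-culture. Analysis: up- or down-signal fitted against DMSO.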

[12] = read-out: Tumor necrosis factor (Homo sapiens) (UniProt P01375); experiment: BSK_LPS_TNFa: BioMAP Diversity Plus: LPS Assay for Tumour Necrosis Factor alpha (TNFa) Biomarker Activity (AID 2283085); details: primary human HUVEC with PBMC; actives raise or lower the signal
How it was run: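 Human umbilical vein endothelial cells co-cultured with PBMC were exposed to test chemical and TNFa measured by ELISA 24 h after dosing. Bidirectional curve fitting was done relative to DMSO as negative control and baseline.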

[13] = read-out: Vascular cell adhesion molecule 1 (VCAM1), VCAM1 (gene 7412); experiment: BSK_LPS_VCAM1: BioMAP Diversity Plus: LPS Assay for Vascular cell adhesion molecule 1 (VCAM1) Biomarker Activity (AID 2283086); details: primary human HUVEC with PBMC; actives raise or lower the signal
How it was run: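 Human umbilical vein endothelial cells co-cultured with peripheral blood mononuclear cells under LPS stimulation were exposed to test chemical for 24 h. VCAM-1 levels were then measured by ELISA, with bidirectional curve fitting relative to DMSO as negative control and baseline.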

CD38, CD38 (gene 952) = experiment: BSK_SAg_CD38: BioMAP Diversity Plus: SAg Assay for CD38 Biomarker Activity (AID 2283087); details: primary human HUVEC with PBMC; actives raise or lower the signal
How it was run: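 Fluorescence ELISA of cell-surface CD38 served as the read-out, with either increase or decrease fitted against DMSO controls. Cells were a human umbilical vein endothelium plus PBMC co-culture under SEB/TSST-1 stimulation, measured 24 h after dosing.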

CD40, CD40 (gene 958) [14] = experiment: BSK_SAg_CD40: BioMAP Diversity Plus: SAg Assay for CD40 Biomarker Activity (AID 2283088); details: primary human HUVEC with PBMC; actives raise or lower the signal
How it was run: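 Endpoint derived by fitting increases or decreases versus DMSO controls. CD40 is detected by fluorescence ELISA in a human vascular co-culture of endothelium and PBMC at 24 h.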

CD69, CD69 (gene 969) = experiment: BSK_SAg_CD69: BioMAP Diversity Plus: SAg Assay for CD69 Biomarker Activity (AID 2283089); details: primary human HUVEC with PBMC; actives raise or lower the signal
How it was run: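 ELISA, fluorescence read-out: CD69 on human umbilical vein endothelial cell + PBMC co-culture, 24 h post-dosing. Gain or loss of signal fitted bidirectionally against DMSO baseline.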

[15] = read-out: Monocyte Chemoattractant Protein-1 (MCP1), CCL2 (gene 6347); experiment: BSK_SAg_MCP1: BioMAP Diversity Plus: SAg Assay for Monocyte Chemoattractant Protein-1 (MCP1) Biomarker Activity (AID 2283090); details: primary human HUVEC with PBMC; actives raise or lower the signal
How it was run: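 MCP-1 levels in the endothelial–PBMC SAg co-culture were quantified by ELISA at 24 h post-dosing; both increases and decreases versus DMSO scored. Cytotoxicity monitored by SRB total protein in parallel cultures.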

[16] = read-out: E-selectin (Homo sapiens) (UniProt P16581); experiment: BSK_SAg_Eselectin: BioMAP Diversity Plus: SAg Assay for Eselectin Biomarker Activity (AID 2283091); details: primary human HUVEC with PBMC; actives raise or lower the signal
How it was run: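 Endpoint values derive from bidirectional fitting relative to DMSO, using ELISA-measured E-selectin in a human vascular co-culture (umbilical vein endothelium plus PBMC) sampled 24 h after dosing.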

Measured: AC50

Sequence of E-selectin (Homo sapiens) (P16581 whole entry, looked up): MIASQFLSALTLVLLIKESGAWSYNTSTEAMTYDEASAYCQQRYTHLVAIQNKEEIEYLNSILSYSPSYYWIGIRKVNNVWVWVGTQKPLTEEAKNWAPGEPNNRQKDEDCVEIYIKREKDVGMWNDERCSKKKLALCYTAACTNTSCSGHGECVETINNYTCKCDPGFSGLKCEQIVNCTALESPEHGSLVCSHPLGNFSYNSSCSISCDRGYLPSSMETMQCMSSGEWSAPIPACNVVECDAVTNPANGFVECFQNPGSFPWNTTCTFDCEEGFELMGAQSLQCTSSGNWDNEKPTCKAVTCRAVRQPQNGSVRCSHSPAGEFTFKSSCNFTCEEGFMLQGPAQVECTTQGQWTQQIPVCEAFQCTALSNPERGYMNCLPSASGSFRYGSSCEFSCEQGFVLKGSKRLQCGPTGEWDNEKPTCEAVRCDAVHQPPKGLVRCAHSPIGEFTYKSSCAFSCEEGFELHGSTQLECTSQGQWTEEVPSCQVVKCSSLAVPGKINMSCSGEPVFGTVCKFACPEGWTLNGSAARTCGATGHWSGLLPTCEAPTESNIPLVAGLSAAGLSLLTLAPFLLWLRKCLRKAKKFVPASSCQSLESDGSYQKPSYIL
Sequence of Tumor necrosis factor (Homo sapiens) (P01375 whole entry, looked up): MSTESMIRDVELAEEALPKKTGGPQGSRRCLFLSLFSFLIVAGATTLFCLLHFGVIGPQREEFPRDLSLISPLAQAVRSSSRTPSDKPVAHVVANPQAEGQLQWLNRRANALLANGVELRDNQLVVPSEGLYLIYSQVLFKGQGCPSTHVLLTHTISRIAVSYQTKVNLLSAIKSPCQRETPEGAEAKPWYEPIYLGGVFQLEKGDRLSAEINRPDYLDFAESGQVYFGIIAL

CC(C=O)Cc1ccc(C(C)(C)C)cc1 (stereo not drawn)
active: [2] 36.7 µM | [3] 31 µM | CD40, CD40 (gene 958) [4] 27.2 µM | [5] 31.4 µM | [7] 32.6 µM | [8] 35.8 µM
inactive: all other assays above

CC(=O)c1c(C)c([N+](=O)[O-])c(C(C)(C)C)c([N+](=O)[O-])c1C
inactive: all assays above

c1ccc2cc(Nc3ccc(Nc4ccc5ccccc5c4)cc3)ccc2c1
inactive: all assays above

C1=CC2C3C=CC(C3)C2C1 (stereo not drawn)
inactive: all assays above

Cc1cc(CCC(=O)OCCOCCOCCOC(=O)CCc2cc(C)c(O)c(C(C)(C)C)c2)cc(C(C)(C)C)c1O
inactive: all assays above

CC1(C)CCC[C@]2(C)[C@H]3CCO[C@]3(C)CC[C@@H]12
active: [2] 36.7 µM and 35.6 µM | [3] 36.6 µM and 37.8 µM | CD40, CD40 (gene 958) [14] 36.6 µM | [16] 26.4 µM
inactive: CD40, CD40 (gene 958) [4] | [5] | [6] | [7] | [8] | [9] | [10] | [11] | [12] | [13] | CD38, CD38 (gene 952) | CD40, CD40 (gene 958) [14] | CD69, CD69 (gene 969) | [15] | [16]

CC=Cc1ccc(OCC)c(O)c1
not listed: [6]
inactive: all other assays above

O=C1OC[C@H](Cc2cccc(O)c2)[C@H]1Cc1cccc(O)c1
inactive: all assays above

CSCCC=O
not listed: [8]
inactive: all other assays above

CCN(CC)C(=O)N(CC)CC
inactive: all assays above

CCCCOC(=O)CCCCCCCC(=O)OCCCC
not listed: CD69, CD69 (gene 969)
inactive: all other assays above

CCCCCCC(CO)CCCC (stereo not drawn)
active: [2] 35.1 µM and 36.4 µM | [3] 30.5 µM and 36.6 µM
not listed: [1]
inactive: all other assays above
